Experimental data reported in PubChem BioAssay AID485344 (National Center for Advancing Translational Sciences (NCATS), 2010).
The campaign covered roughly 340,000 compounds. About 6,900 (2%) were called active. Only a selection was taken, and actives are over-represented in it overall. Values without a mark were called inactive. No stated cut-off is given here; in the data, active means inhibition above about 30%; inactive means below that, where a call was filed.

Target: D(2) dopamine receptor (Homo sapiens) (UniProt P14416)
Assay: HTS Assay for Allosteric Antagonists of the Human D2 Dopamine Receptor: Primary Screen for Antagonists; further: 0% is about no effect
Details: HEK293 TREx D2 cells, calcium flux, dopamine EC80; at 10 µM; hits give high values
Outline: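 Inhibition of EC80 dopamine-driven calcium flux, recorded kinetically, defines activity here; cells are a tetracycline-induced HEK293 T-REx line expressing force-coupled D2.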

D(2) dopamine receptor (Homo sapiens), sequence (P14416 whole entry, looked up): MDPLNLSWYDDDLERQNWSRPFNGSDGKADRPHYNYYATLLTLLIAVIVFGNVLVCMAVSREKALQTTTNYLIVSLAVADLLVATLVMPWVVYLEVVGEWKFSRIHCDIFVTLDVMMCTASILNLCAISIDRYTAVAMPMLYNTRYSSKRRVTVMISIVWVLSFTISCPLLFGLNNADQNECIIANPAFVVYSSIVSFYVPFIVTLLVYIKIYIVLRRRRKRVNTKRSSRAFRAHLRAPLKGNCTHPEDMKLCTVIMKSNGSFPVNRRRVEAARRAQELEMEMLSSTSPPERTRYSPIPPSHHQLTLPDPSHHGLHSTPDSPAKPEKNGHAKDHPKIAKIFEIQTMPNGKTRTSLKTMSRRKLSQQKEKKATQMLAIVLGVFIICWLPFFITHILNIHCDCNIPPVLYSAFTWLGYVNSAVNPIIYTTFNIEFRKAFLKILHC

SMILES | inhibition
CCCCn1c(N)c(N(CC(C)C)C(=O)CSc2ccc([N+](=O)[O-])cc2)c(=O)[nH]c1=O | 6.25%
CC(C)(C)C(=O)COC(=O)c1cc(S(=O)(=O)N2CCCCC2)ccc1N1CCOCC1 | 1.2%
COc1ccc(-n2c(SCC(=O)NCc3cccs3)nnc2-c2ccoc2C)cc1 | 42.5% (active)
CCCCCOC(=O)NCCOC(=O)Nc1ccc(C(=O)OCC)cc1 | 33% (active)
COC(=O)c1ccc(CN2CCC(CO)(Cc3ccc(OC)cc3)CC2)cc1 | 63.2% (active)
O=C(Nc1ccccn1)C1CCN(S(=O)(=O)c2ccc3c(c2)OCCO3)CC1 | -2.31%
COc1ccc([C@@H]2[C@@H]3C(=O)N(C(C)(C)C)C(=O)[C@@H]3[C@]3(Cc4ccccc4)C(=O)N(c4cccc(Br)c4)C(=O)N23)cc1 | -3.44%
O=C(CCCc1ccccc1)NCc1ccccc1 | 7.76%
CCN(CC(=O)Nc1ccc(OC)cc1)C(=O)c1ccc(Cl)c(S(=O)(=O)N2CCCC2)c1 | -15.2%
CCOc1ccc(C(C)NC(=O)CN2C(=O)NC3(CCCCC3)C2=O)cc1OCC (stereo not given) | -2.35%
COc1ccccc1OCC(O)CN1CCOCC1 (stereo not given) | 3.41%
Cc1ccc(NC(=S)N(CCCN2CCCC2)Cc2cccn2Cc2ccc(Cl)cc2)cc1 | 3.46%
c1ccc(-c2ccccc2OCCN2CCCCC2)cc1 | 26.6%
COc1ccccc1C(=O)NCC(=O)NCCSc1ccc(Br)cc1 | -18.2%
O=C(CN1C(=O)c2cccnc2Oc2ccc(Cl)cc21)NCCc1ccccc1 | 10.8%
CCN(CC)CCCNC(=O)c1ccc2c(=O)n(Cc3ccc4c(c3)OCO4)c(=S)[nH]c2c1 | 16.5%
COc1cccc(C2CC(c3cccs3)=NN2C(=O)CSC2=NCCS2)c1OC (stereo not given) | 31.4% (active)
CCOc1ccccc1-c1nc(CN2CCC(C(=O)N3CCOCC3)CC2)c(C)o1 | -1.66%
CCOc1ccc(C(=O)NCC(=O)N2CCN(c3ccc(C(F)(F)F)cn3)CC2)cc1 | -6.45%
COc1cccc(CC2(CO)CCCN(Cc3nc(-c4cccs4)oc3C)C2)c1 (stereo not given) | -28.2%

SMILES | inhibition
CC1CCCCC12NC(=O)N(CC(=O)Nc1ccc(S(=O)(=O)Nc3ncccn3)cc1)C2=O (stereo not given) | 14.7%
O=C(NCCN1CCN(Cc2ccccc2)CC1)c1cc2c(=O)[nH]c3ccccc3c2s1 | -24.6%
C=CCN(CC=C)CCOc1ccccc1[N+](=O)[O-] | 6.41%
CC1CN(C(=O)CCC(=O)NCc2cccnc2)c2ccccc2O1 (stereo not given) | 35.5% (active)
O=C(c1ccco1)N1CCN(C(=S)Nc2cc(F)cc(F)c2)CC1 | -1.02%
CC1CCCN(CC(O)COCc2ccccc2)C1 (stereo not given) | 10.7%
O=C(NCCCN1CCCCCC1)C1CC(=O)N(C2CCCC2)C1 (stereo not given) | -15.4%
Cc1ccc(NC(=O)COC(=O)CN2CCCCCC2=O)c(C)c1 | -4.24%
N/C(=N\OC(=O)N1c2ccccc2Sc2ccccc21)c1ccc(Br)cc1 | -13.7%
CC1CCc2sc(C(=O)NCC(c3ccco3)N3CCCCC3)cc2C1 (stereo not given) | -22%
CCCCC(=O)NNC(=S)NC(=O)C(c1ccccc1)c1ccccc1 | 40.2% (active)
O=C1C=C(c2cc(C(F)(F)F)cc(C(F)(F)F)c2)C[C@@H](c2ccc3c(c2)OCO3)C1 | 8.46%
COc1ccccc1C1=CC(=O)C[C@H](c2ccc(F)cc2)C1 | 4.4%
COc1ccc(CN2CC(C(=O)NCCc3ccc(Cl)cc3)CC2=O)cc1 (stereo not given) | 4.69%
Cc1ccn2cc(C(=O)NC3CCN(Cc4ccccc4)CC3)nc2c1 | 15.3%
O=C(Cc1cccs1)N(CC1CCCO1)C1(C(=O)NC2CCCCC2)CCCCC1 (stereo not given) | 34% (active)
Cc1ccccc1NC(=O)Cc1nc(COC(=O)c2ccc(C(F)(F)F)cc2)cs1 | 2.02%
CCCCN(C(=O)C(CCSC)N1C(=O)c2ccccc2C1=O)c1c(N)n(CCC)c(=O)[nH]c1=O (stereo not given) | -4.67%
O=C(CN1CCCCC1)NC(=O)Nc1ccccc1F | -3.1%
CCOC(=O)C1CCN(C(=O)c2cccc(S(=O)(=O)N(CC)c3ccccc3)c2)CC1 | 14.5%

SMILES | inhibition
COc1ccccc1C(=O)NC(CCSC)C(=O)N1CCN(C(C)=O)CC1 (stereo not given) | 17.9%
OCCC1CN(Cc2cccc(OC3CCCC3)c2)CCN1Cc1ccsc1 (stereo not given) | 65.5% (active)
CC(=O)Nc1ccc(S(=O)(=O)Oc2ccc(/C=N/N=C3/NC(=O)C(CC(=O)O)S3)cc2)cc1 (stereo not given) | 35.4% (active)
CN1CCN(CCCCOc2ccccc2-c2ccccc2)CC1 | 69.9% (active)
Nc1nc(SC23CC4CC(CC(C4)C2)C3)ns1 | -8.79%
CC(=O)Nc1ccc(S(=O)(=O)N2CCN(CCCOc3cc(C)ccc3C)CC2)cc1 | 3.73%
O=C(Nc1ccc(-c2nnc(-c3ccccc3)o2)cc1)C1CCCO1 (stereo not given) | -12.9%
O=C(c1ccc(Br)o1)N1CCN(CCOc2ccccc2)CC1 | 86.3% (active)
CC(=O)Nc1cccc(C(=O)OCC(=O)Nc2nnc(-c3ccccc3)o2)c1 | -0.603%
COc1ccc(-c2nc(CN3CCN(c4ncccn4)CC3)c(C)o2)cc1C | 0.804%
O=C(c1ccc2c(c1)OCCO2)C1CCN(S(=O)(=O)c2cccc(F)c2)CC1 | 61.3% (active)
Cn1c(C(=O)NCCc2ccsc2)cc2c(=O)n(C)c3ccccc3c21 | -0.277%
COc1ccc(CN2CC(C(=O)NC3CCCCC3)CC2=O)cc1 (stereo not given) | 9.38%
COc1ccc(C)cc1NC(=O)c1cc(-c2ccccc2)nc2c1cnn2C(C)C | 5.18%
COc1ccccc1-c1oc2ccccc2c1C#CCCCCO | 13.9%
COC(=O)c1ccc(C)c(NC(=O)C2CC(=O)N(C3CCCC(C)C3C)C2)c1 (stereo not given) | 25.8%
CCCN(CC1CC1)C(=S)NC(=O)c1ccccc1Br | 6.85%
Cc1ccc(NC(=O)CCC(=O)N2CCC(c3ccccc3)=N2)cc1S(=O)(=O)N1CCCCC1 | -6.66%
COC(=O)C1CCN(C(=O)NC2CC(=O)N(c3ccc4c(c3)OCCO4)C2)CC1 (stereo not given) | 10.2%
O=C(NCC1COc2ccccc2O1)C1(c2ccccc2)CCCC1 (stereo not given) | 2.24%
